SRC1 TRFRET art – TR-FRET detection interference compounds, primary screen, artefact control for PPARgamma SRC-1 recruitment agonists, biochemical, TR-FRET emission ratio | TR-FRET ratio at 8 µM | TR-FRET detection artefact counter-screen; hits give high values | 99,000 compounds, 0.34% hits; in the data active means TR-FRET ratio above about 2300
PPARg SRC-1 ag – PPARgamma agonists recruiting SRC-1 coactivator, primary screen, biochemical; Peroxisome proliferator-activated receptor gamma (Homo sapiens), P37231; PPARgamma-SRC-1 coactivator recruitment biochemical assay; activation, % at 8 µM; 200,000 compounds, 0.41% hits; in the data active means activation above about 19%;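 further: 0% = DMSO and 100% = reference agonist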
Target sequence (P37231 whole entry, looked up): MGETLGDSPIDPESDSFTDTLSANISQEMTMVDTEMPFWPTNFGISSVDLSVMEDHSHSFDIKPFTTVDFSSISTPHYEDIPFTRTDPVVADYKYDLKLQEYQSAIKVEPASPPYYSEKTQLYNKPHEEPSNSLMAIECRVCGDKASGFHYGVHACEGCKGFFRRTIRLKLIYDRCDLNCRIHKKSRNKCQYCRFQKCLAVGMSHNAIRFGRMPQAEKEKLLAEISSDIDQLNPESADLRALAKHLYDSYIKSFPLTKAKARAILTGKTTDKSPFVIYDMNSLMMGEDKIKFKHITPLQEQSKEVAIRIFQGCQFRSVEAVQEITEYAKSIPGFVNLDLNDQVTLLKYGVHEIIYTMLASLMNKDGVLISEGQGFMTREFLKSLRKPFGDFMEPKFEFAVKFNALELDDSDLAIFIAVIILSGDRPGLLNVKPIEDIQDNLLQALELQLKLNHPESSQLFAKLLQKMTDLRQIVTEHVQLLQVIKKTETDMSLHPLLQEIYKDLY
TR-FRET SRC-2 ct – TR-FRET signal artefacts, primary screen, artefact control for PPARgamma SRC-2 agonist project, biochemical. TR-FRET artefact counter-screen; hits give high values. TR-FRET ratio at 8 µM. 200,000 compounds, 0.4% hits
PPARg SRC-3 ag – PPARgamma agonists recruiting SRC-3 coactivator, primary screen, biochemical | AID 731, 2007 | activation, % at 8 µM | Peroxisome proliferator-activated receptor gamma (Homo sapiens), P37231 | biochemical PPARgamma/SRC-3 coactivator recruitment assay | 200,000 compounds, 0.26% hits; in the data active means activation above about 23%;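 further: 0% = DMSO and 100% = reference agonist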
PPARg SRC-2 ag – agonists of PPARg-SRC-2 recruitment, primary screen, biochemical, HTS | 200,000 compounds, 0.34% hits | activation, % at 8 µM | AID 1032, 2008 | PPARgamma LBD-SRC-2 recruitment; in the data active means activation above about 22%;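 further: 0% = vehicle and 100% = reference agonist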
SRC3 TRFRET art – TR-FRET detection interference compounds, artefact control for PPARgamma SRC-3 recruitment agonists, biochemical, TR-FRET ratio. TR-FRET artefact counter-screen, PPARgamma/SRC-3 format; hits give high values. TR-FRET ratio at 8 µM. 99,000 compounds, 0.39% hits. AID 1048, 2008
* = called active by the depositor. Most compounds without a hit are left out; they make up all but 0.9% or so of the library. Unless noted, no stated cut-off is given here; in the data, active means TR-FRET ratio above about 2000; inactive means the rest.

Results for COC(=O)CSc1nc(C)c(C(=O)Nc2ccccc2C)c(-c2ccc(Cl)cc2)c1C#N ?
SRC1 TRFRET art: 1720; PPARg SRC-1 ag: -6; TR-FRET SRC-2 ct: 1652; PPARg SRC-3 ag: -1; PPARg SRC-2 ag: -4; SRC3 TRFRET art: 2162*

How did CN1/C(=C\C(=S)Nc2ccccc2)C(C)(C)c2ccccc21 do in these assays?
SRC1 TRFRET art: 1780; PPARg SRC-1 ag: 8; TR-FRET SRC-2 ct: 1974*; PPARg SRC-3 ag: 2; PPARg SRC-2 ag: -1; SRC3 TRFRET art: 1715

What do the screens show for `CCOC(=O)C1=C(O)C(=O)N(CCCn2ccnc2)C1c1ccc(OC)cc1` (configuration not stated)?
SRC1 TRFRET art: 2083; PPARg SRC-1 ag: 16; TR-FRET SRC-2 ct: 1634; PPARg SRC-3 ag: 5; PPARg SRC-2 ag: 4; SRC3 TRFRET art: 1625

What do the screens show for `CCOC(=O)C1(Cc2ccc(OC)cc2)CCN(C(=O)c2cncs2)CC1`?
SRC1 TRFRET art: 1812; PPARg SRC-1 ag: -2; TR-FRET SRC-2 ct: 1515; PPARg SRC-3 ag: -3; PPARg SRC-2 ag: 1; SRC3 TRFRET art: 1368

What do the screens show for `COc1cnn(-c2ccccc2)c(=O)c1N(C)C`?
PPARg SRC-1 ag: -4; TR-FRET SRC-2 ct: 1421; PPARg SRC-3 ag: 26*; PPARg SRC-2 ag: -5

How did COC(=O)CCNc1n[nH]c(=O)[nH]c1=O do in these assays?
SRC1 TRFRET art: 1933; PPARg SRC-1 ag: -1; TR-FRET SRC-2 ct: 1554; PPARg SRC-3 ag: 7; PPARg SRC-2 ag: 8; SRC3 TRFRET art: 1714

Results for COC(=O)c1ccc(OC(=O)CCN2c3ccccc3Sc3ccccc32)cc1 ?
SRC1 TRFRET art: 1971; PPARg SRC-1 ag: 11; TR-FRET SRC-2 ct: 2002*; PPARg SRC-3 ag: 6; PPARg SRC-2 ag: 16; SRC3 TRFRET art: 2754*

How did Cc1ccc(Cn2cc(SCC(=O)Nc3nccs3)c3ccccc32)cc1 do in these assays?
PPARg SRC-1 ag: -5; TR-FRET SRC-2 ct: 2880*; PPARg SRC-3 ag: 2; PPARg SRC-2 ag: -2

Results for COc1ccc(Cc2n[nH]c(=S)n2Cc2ccccc2)cc1Cl ?
SRC1 TRFRET art: 1752; PPARg SRC-1 ag: -1; TR-FRET SRC-2 ct: 1414; PPARg SRC-3 ag: -2; PPARg SRC-2 ag: -2; SRC3 TRFRET art: 1543

Results for O=C1CC(C(=O)NC2CCCCC2)C2(CCCCC2)O1 (configuration not stated) ?
SRC1 TRFRET art: 1999; PPARg SRC-1 ag: 5; TR-FRET SRC-2 ct: 1665; PPARg SRC-3 ag: 2; PPARg SRC-2 ag: 9; SRC3 TRFRET art: 1753

How did CC1CC(C)(C)NC(=S)N1CCCC(=O)Nc1ccccc1F (configuration not stated) do in these assays?
SRC1 TRFRET art: 1735; PPARg SRC-1 ag: 3; TR-FRET SRC-2 ct: 1448; PPARg SRC-3 ag: -3; PPARg SRC-2 ag: 0; SRC3 TRFRET art: 1389

Results for CC(C)C(=O)N1C2CCC1CC(O)(c1ccc(F)cc1)C2 (configuration not stated) ?
PPARg SRC-1 ag: -1; TR-FRET SRC-2 ct: 1527; PPARg SRC-3 ag: 48*; PPARg SRC-2 ag: -4

What do the screens show for `COc1ccc(C(=O)NCC(=O)N=Nc2c(O)n(Cc3ccccc3)c3ccccc23)cc1OC`?
SRC1 TRFRET art: 2056; PPARg SRC-1 ag: 1; TR-FRET SRC-2 ct: 2099*; PPARg SRC-3 ag: 6; PPARg SRC-2 ag: 34*; SRC3 TRFRET art: 1814

How did O=C(NCc1ccco1)C1CCCN1C(=O)Nc1ccc(Cl)cc1 (configuration not stated) do in these assays?
SRC1 TRFRET art: 1565; PPARg SRC-1 ag: -3; TR-FRET SRC-2 ct: 1551; PPARg SRC-3 ag: 4; PPARg SRC-2 ag: 7; SRC3 TRFRET art: 1371

What do the screens show for `O=C(c1ccco1)N1CCN(S(=O)(=O)c2ccccc2[N+](=O)[O-])CC1`?
SRC1 TRFRET art: 2222; PPARg SRC-1 ag: 7; TR-FRET SRC-2 ct: 1508; PPARg SRC-3 ag: 1; PPARg SRC-2 ag: 5; SRC3 TRFRET art: 1538

Results for N/C(=N\OC(=O)COc1ccc2ccccc2c1Br)c1cccnc1 ?
SRC1 TRFRET art: 2331*; PPARg SRC-1 ag: 4; TR-FRET SRC-2 ct: 1797; PPARg SRC-3 ag: 7; PPARg SRC-2 ag: 14; SRC3 TRFRET art: 1766

What do the screens show for `Cc1ccc2c(ccc(=S)n2C)c1`?
SRC1 TRFRET art: 2278; PPARg SRC-1 ag: 13; TR-FRET SRC-2 ct: 1798; PPARg SRC-3 ag: 5; PPARg SRC-2 ag: 17; SRC3 TRFRET art: 2121*

How did CN1/C(=C\C(=O)COC(=O)CNC(=O)c2ccccc2F)C(C)(C)c2ccccc21 do in these assays?
SRC1 TRFRET art: 1741; PPARg SRC-1 ag: -1; TR-FRET SRC-2 ct: 1664; PPARg SRC-3 ag: 1; PPARg SRC-2 ag: -4; SRC3 TRFRET art: 1456

Results for O=C(O)CC1NC(=O)N(C2CCCCC2)C1=O (configuration not stated) ?
SRC1 TRFRET art: 1927; PPARg SRC-1 ag: 3; TR-FRET SRC-2 ct: 1521; PPARg SRC-3 ag: 0; PPARg SRC-2 ag: -3; SRC3 TRFRET art: 1704

Results for O=C(Nc1cccnc1)c1cc(-c2ccc(F)cc2)on1 ?
SRC1 TRFRET art: 1836; PPARg SRC-1 ag: -6; TR-FRET SRC-2 ct: 1430; PPARg SRC-3 ag: 1; PPARg SRC-2 ag: -5; SRC3 TRFRET art: 1821

How did COc1ccc(Nc2cnn(-c3nc4ccccc4s3)c(=O)c2Cl)cc1 do in these assays?
SRC1 TRFRET art: 2001; PPARg SRC-1 ag: 13; TR-FRET SRC-2 ct: 1746; PPARg SRC-3 ag: 8; PPARg SRC-2 ag: 5; SRC3 TRFRET art: 1521

How did O=C(COC(=O)C1CCN(S(=O)(=O)c2cccs2)CC1)c1ccc2c(c1)OCCO2 do in these assays?
PPARg SRC-1 ag: -6; TR-FRET SRC-2 ct: 2115*; PPARg SRC-3 ag: -11; PPARg SRC-2 ag: -7

How did CCCc1nc2ccc(NC(=O)NCCC(=O)OCC)cc2c(=O)n1Cc1cccc(Cl)c1 do in these assays?
PPARg SRC-1 ag: 6; TR-FRET SRC-2 ct: 1646; PPARg SRC-3 ag: 0; PPARg SRC-2 ag: 5

What do the screens show for `Fc1cccc(F)c1-n1c(CN2CCCCC2)csc1=S`?
SRC1 TRFRET art: 1909; PPARg SRC-1 ag: 0; TR-FRET SRC-2 ct: 1705; PPARg SRC-3 ag: 4; PPARg SRC-2 ag: 5; SRC3 TRFRET art: 1681

What do the screens show for `COc1ccc(OC)c(-c2c3cc(O)c(=O)cc-3oc3cc(O)c(O)cc23)c1`?
SRC1 TRFRET art: 2166; PPARg SRC-1 ag: 17; TR-FRET SRC-2 ct: 1565; PPARg SRC-3 ag: 10; PPARg SRC-2 ag: 23*; SRC3 TRFRET art: 1906

What do the screens show for `Cn1cccc1CC(=O)N/N=C/C(Cl)=C/c1ccccc1`?
SRC1 TRFRET art: 2381*; PPARg SRC-1 ag: 4; TR-FRET SRC-2 ct: 1579; PPARg SRC-3 ag: 7; PPARg SRC-2 ag: -1; SRC3 TRFRET art: 1886

Results for O=C(COC(=O)c1cc(-c2ccc(Cl)s2)nc2ccccc12)NCc1ccco1 ?
PPARg SRC-1 ag: 13; TR-FRET SRC-2 ct: 1744; PPARg SRC-3 ag: 18; PPARg SRC-2 ag: 19

How did COc1ccccc1OCC(=O)Nc1nc(-c2ccc(S(=O)(=O)N3CCOCC3)cc2)cs1 do in these assays?
PPARg SRC-1 ag: -2; TR-FRET SRC-2 ct: 2294*; PPARg SRC-3 ag: -10; PPARg SRC-2 ag: 1

High-throughput results from PubChem.
